Compounds with a hit are over-represented: about 4.2% of the library has one in this group of screens.
esBAF inh: Bmi1 luciferase reporter increase in mESCs, primary screen, esBAF inhibitor project, mouse ES cells, Bmi1 luciferase knock-in, single point; 24 h; 100% = twice the neutral-well signal; reporter increase, % at 12.5 µM; hit rate 2% among 350,000; in the data active = activation above about 40%; inconclusive = no clear call, values can overlap the other calls;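 note: 0% = median of the plate's neutral control wells and 100% = double that signal; a rise in the Bmi1 reporter signal indicates esBAF inhibition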
AHR act: AHR activators, primary screen, cell-based, luminescence, luciferase reporter, human. AHR-responsive luciferase reporter cells. Aryl hydrocarbon receptor (Homo sapiens), P35869. activation, % at 5 µM. hit rate 2.5% among 320,000. AID 2796, 2010; in the data active = activation above about 47%;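 note: 0% = vehicle wells and 100% = reference agonist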
Target sequence (P35869 whole entry, looked up): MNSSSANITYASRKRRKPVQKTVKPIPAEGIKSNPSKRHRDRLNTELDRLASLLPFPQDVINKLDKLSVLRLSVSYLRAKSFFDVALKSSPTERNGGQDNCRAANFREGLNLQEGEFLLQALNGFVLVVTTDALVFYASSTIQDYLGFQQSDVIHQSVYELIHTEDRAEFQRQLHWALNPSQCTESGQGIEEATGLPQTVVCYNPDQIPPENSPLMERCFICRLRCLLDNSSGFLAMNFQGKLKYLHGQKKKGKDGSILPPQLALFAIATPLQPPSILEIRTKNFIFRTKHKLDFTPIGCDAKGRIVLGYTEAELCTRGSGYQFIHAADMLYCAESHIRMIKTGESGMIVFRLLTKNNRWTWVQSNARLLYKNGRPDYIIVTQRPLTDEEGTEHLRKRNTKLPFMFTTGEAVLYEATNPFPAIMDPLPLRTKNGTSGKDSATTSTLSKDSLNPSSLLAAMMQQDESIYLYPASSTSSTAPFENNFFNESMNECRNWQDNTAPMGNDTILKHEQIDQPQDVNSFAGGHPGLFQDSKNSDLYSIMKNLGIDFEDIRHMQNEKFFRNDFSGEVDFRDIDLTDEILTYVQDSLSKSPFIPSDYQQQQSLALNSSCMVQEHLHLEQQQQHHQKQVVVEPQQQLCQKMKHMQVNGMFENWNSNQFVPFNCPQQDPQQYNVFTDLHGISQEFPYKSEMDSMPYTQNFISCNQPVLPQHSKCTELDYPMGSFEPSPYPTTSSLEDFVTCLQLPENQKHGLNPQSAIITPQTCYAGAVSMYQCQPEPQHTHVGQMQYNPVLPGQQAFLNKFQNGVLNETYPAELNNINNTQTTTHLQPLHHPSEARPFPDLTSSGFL
MITF act: activators of MITF-driven TRPM1 promoter reporter, primary screen, cell-based, SK-MEL-5, luciferase, single point; hit rate 0.75% among 300,000; SK-MEL-5 TRPM1-promoter luciferase, 24 h; % of positive control, neutral wells = 0; activation, % at 12.5 µM; AID 588334, 2011;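 active = mean activation of at least 80% with every replicate also reaching 80%; inconclusive = mean reaches 80% but some replicate falls short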;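 note: 0% = neutral control wells and 100% = parthenolide positive control wells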
Wnt act: Wnt/beta-catenin pathway activators, primary screen, cell-based, plate reader, single point | activation, % at 9.35 µM | Wnt/beta-catenin reporter cell assay, activator | AID 743398, 2014 | hit rate 1.2% among 300,000; in the data active = activation above about 30%, passing the limit was not always enough; inconclusive = no clear call, values can overlap the other calls;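 note: 0% = neutral control wells and 100% = positive control wells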
FXN GAA850 act: FXN promoter activators, primary screen, cell-based, luciferase luminescence, HEK293 lucGAA850; HEK293 lucGAA850 FXN promoter luciferase reporter, 24 h; percent of 10 µM SAHA response; activation, % at 6 µM; hit rate 0.56% among 360,000; AID 540364, 2011;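 active = activation above the average of all compounds screened plus 3 SD, cutoff fixed separately per campaign, cut at about 7.5% in these data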;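 note: 0% = DMSO wells and 100% = 10 µM SAHA wells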
Numbers without * were called inactive; ? = inconclusive; nt = no result shown.

SMILES	esBAF inh	AHR act	MITF act	Wnt act	FXN GAA850 act
COc1ncccc1-c1nnn(-c2ccccc2Br)n1	21.7	12.4	16.1	15.8	3.2
Cc1cc(C)cc(Nc2nc3ccccc3c(=O)[nH]2)c1	nt	76.8*	6.4	nt	0.0
CCCN1C[C@H](C)[C@@H](OC)CN(C)C(=O)c2cc(NC(=O)c3ccccc3F)ccc2OC[C@@H]1C	3.5	nt	nt	nt	nt
CC(=O)Nc1ccc(C(=O)COC(=O)C2CCCCC2)c(F)c1	-2.3	0.4	47.7	-2.7	0.8
Cc1ccsc1/C=N/N=C/c1sccc1C	13.0	69.7*	nt	18.6	2.2
O=C(NCC1CCOCC1)c1ccc2nc(Cc3cccc(Cl)c3)oc2c1	45.9*	4.3	35.9	0.0	0.9
Cc1noc(C)c1NC(=O)Nc1cccc2c1O[C@H](CN(C)S(=O)(=O)c1ccc(F)cc1)[C@H](C)CN([C@H](C)CO)C2=O	-2.9	nt	nt	nt	nt
O=C(C[C@H]1C=C[C@@H](NC(=O)c2cccc(F)c2)[C@H](CO)O1)Nc1nccs1	1.7	nt	nt	nt	nt
Cc1ccc(/C=N/N=C/c2ccc(C)cc2)cc1	56.9*	-2.0	-1.1	3.8	6.0
Cc1ccc(CNc2nc(C)cs2)cc1	45.8*	11.8	143.1*	27.3	2.6
COc1ccc(Cl)cc1-c1cc(C(=O)Nc2ccccc2)[nH]n1	14.2	nt	nt	-0.3	-3.4
C[C@@H]1CN([C@@H](C)CO)C(=O)c2cc(NC(=O)Cc3cn(C)c4ccccc34)ccc2O[C@@H]1CN(C)S(=O)(=O)c1cn(C)cn1	-0.2	nt	nt	nt	nt
CCC(=O)NNc1nc2c(C)cc(C)cc2s1	nt	62.2*	1.1	1.0	0.6
O=C(Nc1ccc(NC(=O)C2CC2)cn1)c1ccccc1	-26.6	5.5	-3.7	15.2	-1.5
CCCc1cc(C(=O)Nc2cccc(Cl)c2)no1	53.8*	-2.2	nt	46.7*	-0.3
N#Cc1cc2c(=O)n3ccccc3nc2n(CCCn2ccnc2)c1=N	3.9	102.0*	-4.3	-3.9	-1.0
COc1cc(C)ccc1OCCCOc1ccccc1Br	51.6*	18.4	60.3	9.9	2.6
Cc1cccc2sc(NC(=O)C3CCCO3)nc12 (stereo not given)	74.1*	1.4	75.2	nt	5.2
CC(C)CC#Cc1ccc2c(c1)O[C@@H](CN(C)S(=O)(=O)c1cccc(F)c1)[C@H](C)CN([C@@H](C)CO)S2(=O)=O	-2.9	nt	nt	nt	nt
C[C@@H]1CN([C@H](C)CO)C(=O)c2cccc(NS(=O)(=O)c3ccc(Cl)cc3)c2O[C@H]1CN(C)Cc1ccncc1	-5.7	nt	nt	nt	nt
N#CC(=C1CCCC1)c1nc(-c2cc3ccccc3oc2=O)cs1	107.8*	7.3	87.8*	19.4	4.8
C[C@H]1CN([C@@H](C)CO)C(=O)c2cccc(NS(=O)(=O)c3ccccc3)c2O[C@@H]1CN(C)C(=O)Nc1ccccc1	-5.1	nt	nt	nt	nt
O=C(C[C@@H]1CC[C@H]2[C@@H](COC[C@H](O)CN2Cc2cccc(F)c2)O1)NCCc1ccncc1	-1.6	nt	nt	nt	nt
O=C(O)c1ccc(/C=C2\COc3ccccc3C2=O)cc1	4.0	-0.6	-8.8	3.5	-0.1
O=C(O)C[C@@H]1CC[C@@H](NC(=O)Nc2cc(F)ccc2F)[C@H](CO)O1	-0.2	nt	nt	nt	nt
SMILES	esBAF inh	AHR act	MITF act	Wnt act	FXN GAA850 act
N/C(=N\O)c1ccc(NC(=O)c2cccs2)cc1	21.9	17.5	53.3	40.3*	3.0
O=[N+]([O-])c1ccc2nc(SCc3cn4ccccc4n3)[nH]c2c1	nt	31.2	5.8	-0.1	3.0
Cn1c(=O)c2c(SCC(=O)NCCc3ccccc3)nc(C3CC3)nc2n(C)c1=O	nt	1.5	nt	nt	nt
C(=Cc1c[nH]c2ccccc12)c1nccc2ccccc12	-42.9	nt	27.8	41.8*	2.2
COc1ccc(/C=C/C(=O)Nc2ccccc2F)cc1S(=O)(=O)N1CCOCC1	17.5	2.6	21.2	-3.0	-1.0
Cn1c(SCC(=O)NCCc2ccccc2)ncc(C(=O)Nc2ccccc2)c1=O	9.2	18.4	-5.2	-5.6	0.9
C[C@@H]1CN([C@H](C)CO)C(=O)Cc2cc(NC(=O)C3CC3)ccc2O[C@@H]1CN(C)CC1CC1	7.8	nt	nt	nt	nt
COc1ccccc1/C=C/C(=O)NC(=S)NC(C)C	nt	67.8*	0.4	-1.5	0.4
O=C(/C=C/c1cccc(F)c1)Nc1ccc(S(=O)(=O)Nc2ncccn2)cc1	8.5	54.0*	6.2	1.9	2.0
CCCC(=O)N1CCN(c2nc3ccccc3s2)CC1	-3.6	-2.2	96.5*	0.4	4.8
NCC(c1ccco1)c1c[nH]c2ccccc12 (stereo not given)	4.1	nt	-29.4	-1.5	-0.8
O=C(Nc1ccccc1N1CCN(c2ccccc2)CC1)c1ccccc1	nt	-3.8	-16.4	42.3*	-2.5
CC(=O)SC(C[N+](=O)[O-])c1cn(C(C)=O)c2ccccc12 (stereo not given)	nt	62.9*	-105.9	nt	2.3
C[C@@H]1CCCCO[C@H](CN(C)CC2CC2)[C@@H](C)CN([C@@H](C)CO)C(=O)c2cc(NS(=O)(=O)c3cccs3)ccc2O1	1.3	nt	nt	nt	nt
COc1ccc(/C(N)=N/OC(=O)c2cccc([N+](=O)[O-])c2)cc1	64.1*	11.9	24.7	nt	1.0
O=C(NC1CCc2ccccc21)c1cc(COc2cncc(Cl)c2)on1 (stereo not given)	nt	55.4*	18.0	-1.1	1.0
C[C@@H]1CN([C@@H](C)CO)S(=O)(=O)c2ccc(C#CCN(C)C)cc2O[C@H]1CN(C)Cc1ccccc1	-0.5	nt	nt	nt	nt
O=C1C=C(c2cccc(CO)c2)C[C@@H](c2ccc3c(c2)OCO3)C1	3.8	73.4*	8.7	2.3	2.2
Cc1ccc(NC(=O)C2CCN(C(=O)NC3CCCCC3)CC2)cc1Cl	4.8	-3.7	nt	nt	0.2
C[C@H](CO)N1C[C@H](C)[C@@H](CN(C)C(=O)Nc2ccc3c(c2)OCO3)Oc2ncc(C#CC3(O)CCCC3)cc2C1=O	59.5*	nt	nt	nt	nt
Fc1ccc(N2C(=S)SC(=Nc3ccccc3)C2=Nc2ccccc2)cc1	nt	nt	67.5	57.6*	2.1
Cn1ccc2cc(OCc3ccccc3)ccc21	49.4*	nt	69.7	5.7	6.0
COc1cccc2c1C(=N)c1c(O)c3c(c(O)c1C2=O)CC(O)(C(C)=O)CC3OC1CC(N)C(O)C(C)O1 (stereo not given)	nt	nt	nt	nt	-8.8
C[C@H](CO)N1C[C@H](C)[C@@H](CN(C)Cc2ccc(C(F)(F)F)cc2)Oc2ccc(NC(=O)C3CC3)cc2CC1=O	-0.3	nt	nt	nt	nt
COc1ccc(S(=O)(=O)Nc2ccc3c(c2)C(=O)N([C@@H](C)CO)C[C@@H](C)[C@@H](CN(C)C(=O)NC2CCCCC2)OCCCC[C@H](C)O3)cc1	9.6	nt	nt	nt	nt
CCN1[C@@H]2Cn3c(ccc(-c4ccccc4)c3=O)[C@H]1[C@@H](C(=O)NC1CCC1)[C@@H]2CO	5.8	nt	nt	nt	nt
O=C(COc1ccccc1O)Nc1ccccc1Cl	51.7*	-3.7	47.9	nt	4.4
CN1CCSc2ccc(C(=O)NCc3ccccc3F)cc21	29.9	78.1*	48.7	6.2	4.5
COC(=O)c1ccc(CN2C(=O)NC3(CCC(C)CC3)C2=O)o1 (stereo not given)	1.5	1.4	nt	-0.8	1.0

Screening data deposited in PubChem by several laboratories.
